Source: ChEMBL document CHEMBL3988442, “University of Dundee, Small-Polar-MMV Screening Library” (2021)
About 13,000 (27%) of roughly 48,000 compounds showed an effect of 50% or more. This is one part of the list.

System: Wolbachia pipientis
Experiment: Anti-Wolbachia Cell-Based Screen
Type: functional
Design: scale not given: in the data most compounds retested in dose-response had high values
Conditions: 5 µM

Structure (SMILES)	Percent Effect
Cc1ccc(Cl)cc1NS(=O)(=O)c1cc(C(N)=O)n(C)c1	-91.07%
Cc1cnnn1Cc1nnn2c1CN(Cc1cccs1)CCC2.O=C(O)C(F)(F)F	-1.131%
Cc1csc2ncn(C(C)Cc3cccnc3)c(=O)c12 (stereo unspecified)	-2.167%
CCc1csc(C2CCCN(C(=O)C3=NN(CC)C(=O)CC3)C2)n1 (stereo unspecified)	7.447%
CC(=O)N1CCO[C@@H]2CN(S(=O)(=O)C3CC3)C[C@@H]2C1	90.6%
Cc1nc(N2CCOCC2)nc2c1CCN(C(=O)NC1CCCC1)CC2	25.82%
FC(F)(F)c1cccc(C2(CNCc3cc[nH]c3)CCOCC2)c1	2.692%
COc1ccc(CC(C)(O)CNC(=O)c2cccs2)cc1 (stereo unspecified)	9.514%
NC(=O)c1ccc(C(=O)N2CCCC(n3ccnc3)C2)s1 (stereo unspecified)	109.7%
CC(=O)N1C[C@@H]2CC[C@H](C1)N(Cc1ccc(Cn3cccn3)cc1)C2	6.393%
Cc1ccc(CN(Cc2c[nH]cn2)C2CC(C)(C)NC(C)(C)C2)o1.O=C(O)CC(O)(CC(=O)O)C(=O)O	1.098%
NC(=O)Cc1ccc(NC(=O)C2CCOCC2)cc1	-3.616%
O=C(CN1CCc2cncnc2C1)N1CCc2sccc2C1	-26.01%
Cc1nc2c(c(NCC(O)C(F)(F)F)n1)CCNCC2 (stereo unspecified)	-4.402%
O=C(Cn1cc(-c2ccccc2)ncc1=O)Nc1ccncc1	8.409%
CCN1CC(C(=O)N2CCc3cc(C(N)=O)n(C)c3C2)CCC1=O (stereo unspecified)	-10.45%
COc1ccc(CN2CCN(CCn3ccnc3)CC2)cc1F	154.2%
CCc1ccc(C(C)NC(=O)CN(C)Cc2ccc(C)o2)cc1 (stereo unspecified)	6.981%
CN(C)CCN1CCO[C@H]2CN(Cc3cnn(C)c3)C[C@H]21.O=C(O)C(F)(F)F.O=C(O)C(F)(F)F.O=C(O)C(F)(F)F	2.67%
Cc1cc(C)n(C2CN(c3nc(N)nc4c3CCCC4)C2)n1	12.27%
CCOC(=O)CC(NC(=O)c1cn(Cc2ccccc2F)nn1)C(C)C (stereo unspecified)	0.973%
FC(F)(F)c1ccnc(N2CCCN(C3CCOCC3)CC2)c1	-6.382%
CN(Cc1cccnc1)CC1CC12CCN(Cc1nccs1)CC2 (stereo unspecified)	11.24%

Structure (SMILES)	Percent Effect
O=C(NC1CC1)[C@@H]1CCO[C@@H]2CCN(CC3CCC3)C[C@H]21.O=C(O)C(F)(F)F	-19.72%
CCN(CC)C(=O)c1nnn(Cc2ccccc2)c1OC	4.418%
CN(Cc1ccccc1O)C(=O)NC1CCCN(c2ncccn2)C1 (stereo unspecified)	-16.23%
CC(=O)N1[C@H](Cn2cncn2)C[C@@H]2CN(Cc3cccnc3)CC[C@@H]21.O=C(O)C(F)(F)F.O=C(O)C(F)(F)F	-6.622%
O=C(O)C(F)(F)F.O=C1CC2(CCN(CCO)C2)CN1c1cccc(F)c1 (stereo unspecified)	6.062%
CCN1CC2(CCC1=O)CCN(C(=O)c1ccc(Cl)cc1O)CC2	-7.361%
CCCn1nnc(NCc2cc(Br)cc(Br)c2OC)n1	116%
O=C(O)C1CN(Cc2cccc(-c3ccccn3)c2)CCO1 (stereo unspecified)	102.3%
CCCc1n[nH]c(C2CN(CCCS(C)(=O)=O)CCO2)n1 (stereo unspecified)	8.162%
Cl.Fc1ccc(CN2CCC(c3n[nH]c4ncccc34)CC2)cc1F	3.09%
Cc1cc(CS(=O)(=O)CC(=O)N2c3ccccc3CC2C)no1 (stereo unspecified)	4.378%
O=C(c1cccs1)N1CCc2ncnc(C3CCOC3)c2CC1 (stereo unspecified)	-39.43%
C=C(C)COc1cccc(CN(CC)Cc2noc(C)n2)c1	-43.03%
CC(C)NC(=O)N1CC[C@@H]2CN(S(C)(=O)=O)CCO[C@@H]2C1	112.1%
Cn1ccc(C(=O)N2CCC3(CC2)CC(Nc2cnccn2)CO3)n1 (stereo unspecified)	103.2%
CN(C)c1ncnc2c1CCN(C(=O)c1cccnc1)CC2.O=C(O)C(F)(F)F	9.198%
CCNC(=O)[C@@H]1C[C@@H](NC(=O)c2cccn2C)CN1CCCSC	111.5%
CC1CN(C)CCN1C(=O)c1ccn(-c2ccccc2)n1 (stereo unspecified)	92.82%
COCCC(=O)N1CCC2(COCc3cnc(-c4cccnc4)nc32)C1 (stereo unspecified)	82.83%
CN1CCN(C(=O)CCCc2ccccn2)c2ccc(F)cc21	-53.44%
O=C(NCc1cc(O)ncn1)C1COc2ccccc2C1 (stereo unspecified)	-5.183%
CNc1cncc(C2CCCN2C(=O)c2ccc3c(c2)CCC3)n1 (stereo unspecified)	112.1%
O=C1NCCN2CCN(C(=O)NCCc3ccccc3)CC12 (stereo unspecified)	-9.412%

Structure (SMILES)	Percent Effect
COCCO[C@H]1CCN(C(=O)c2ccno2)[C@H]1Cc1ccncc1.O=C(O)C(F)(F)F	-8.897%
CNC(=O)[C@H]1C[C@@H]2CN(C(=O)c3cccnc3)C[C@@H]2N1S(C)(=O)=O.O=C(O)C(F)(F)F	86.97%
Cc1ncncc1C(=O)N1CCC(O)(CN(C)Cc2ccc(F)cc2)C1 (stereo unspecified)	90.38%
CC(C1CCN(Cc2ccc(OC(F)F)cc2)CC1)N1CCOCC1 (stereo unspecified)	6.94%
Cc1ccc(CN2CCC3(CCN(Cc4ccncc4)CC3)CC2)cc1	-6.544%
O=C1CC(C(=O)O)C2(CCN(C(=O)Nc3ccccc3Cl)CC2)N1 (stereo unspecified)	8.972%
CCOC(C)C(=O)NCCNS(C)(=O)=O (stereo unspecified)	99.51%
CN(C)C(=O)N1CCc2c(CNc3ncccn3)cncc2C1	-13.49%
CN1CCC(c2nc3ccc(-c4cccc(F)c4)cn3n2)CC1.O=C(O)C(F)(F)F	117.6%
CC1=N[C@@]2(CC[C@@H]3CN(C(=O)NC(C)C)C[C@@H]32)C(=O)N1CC1CC1	1.3%
NC(=O)c1nc(CN2CCOC(C(F)(F)F)C2)no1 (stereo unspecified)	-3.309%
O=C([C@@H]1CCO[C@@H]2CCN(CC3CCOCC3)C[C@H]21)N1CCCC1	-12.21%
Cc1nc(C)n(CC2CCCN(Cc3cccc(F)c3F)C2)n1 (stereo unspecified)	100.4%
O=C(CN1CCS(=O)(=O)CC1)NC1CCCc2ccccc21 (stereo unspecified)	8.057%
CNC(=O)c1ncn2c1CN(CCC(C)C)S(=O)(=O)c1ccccc1-2	5.918%
CN(C)C(=O)NCc1ncn2c1CN(Cc1ccco1)CCC2.O=C(O)C(F)(F)F	-2.342%
CCOCCCn1c(NC(=O)c2ccnc(C)n2)nc2ccccc21	73.67%
Cc1cccc(-c2ccc(C(=O)NCC3CCCO3)c(=O)[nH]2)c1 (stereo unspecified)	118.6%
NC(=O)C1CN(C(=O)c2ccc(F)cc2)CCN1CCc1ccccc1 (stereo unspecified)	127.4%
Cc1cc(CN(C)C(=O)NC2CCCC2)no1	-3.677%
Cl.O=C(NCCn1nc(C2CCNC2)c2cccnc21)c1ccccn1 (stereo unspecified)	108.3%
COc1ccc(C(C)Nc2ncc(C(N)=O)cc2Cl)cc1F (stereo unspecified)	-11.64%
CNc1cc(-c2nc(CCN3CCCC3=O)no2)ccn1	8.6%

Structure (SMILES)	Percent Effect
CN1CC(c2n[nH]c(=O)n2-c2cccc(Cl)c2)CC1=O (stereo unspecified)	-17.26%
O=C(C1CCC1)N1CCC2(CCCN2CC2CC2)CC1.O=C(O)C(F)(F)F	90.77%
O=C(N[C@@H]1CC[C@@H](N2CCCC2)[C@@H]1O)c1cc2cccc(F)c2[nH]1	98.49%
CNC(=O)CC1CC2(CCNCC2)c2cc(F)ccc21 (stereo unspecified)	95.41%
COCC(=O)N1CCCN(Cc2cc(O)c3ccccc3n2)CC1	-35.6%
Cc1cc(C(=O)Nc2ccn(CCCN3CCCC3)n2)no1	96.67%
Cc1ccnc(NC(=O)c2cccc(OCc3nnnn3C)c2)c1	92.28%
COc1c(F)cc(F)cc1-c1nc2c([nH]1)CCNC2	-0.5434%
CCC(CNC(=O)c1ccccn1)N1CCc2ccccc2C1 (stereo unspecified)	2.728%
Brc1cccc(C2(CNCc3cc[nH]c3)CCOCC2)c1	-10.11%
CC(=O)c1cc(Br)cc(F)c1OCC(=O)NC1CC1	100.7%
COc1cccc(CCC(=O)N2CCN(Cc3noc(C)n3)CC2)c1	-5.031%
CN(Cc1ccccc1Cl)C(=O)c1cc(CN2CCC(O)CC2)on1	-7.03%
CCCN1CCCC2(CCN(c3nccc(OC)n3)C2)C1=O (stereo unspecified)	1.241%
CCc1ccc(CC)c(NCC(=O)N2CCCC(NC(C)=O)C2)c1 (stereo unspecified)	8.422%
COC(=O)c1ccoc1CN(C)Cc1cc(OC)c(OC)cc1C	109.7%
CN1CCN(CCCN(C)S(=O)(=O)CC2CCCCC2)CC1	-9.559%
CN(C)S(=O)(=O)N1C[C@H](Oc2cccnc2)[C@H]2OCCC[C@H]21.O=C(O)C(F)(F)F	21.05%
CC(C)N(C)Cc1nnc2n1CCCN(S(=O)(=O)C1CC1)C2.O=C(O)C(F)(F)F	-4.148%
CCn1c(CC2CCN(C(=O)c3cc(CC(C)C)on3)CC2)n[nH]c1=O	3.496%
CC(C)N1[C@H](Cn2cccn2)C[C@@H]2CN(Cc3ccoc3)CC[C@@H]21.O=C(O)C(F)(F)F.O=C(O)C(F)(F)F.O=C(O)C(F)(F)F	-17.46%
Cc1nn(C)c(Cl)c1C1CCCN1C(=O)c1csnn1 (stereo unspecified)	106%
CCn1nc(C)c2ncnc(NCCCN3CCOCC3)c21	9.832%

Structure (SMILES)	Percent Effect
O=C(c1ccc(Br)s1)N1CCN(Cc2ccc(OC(F)(F)F)cc2)CC1	-12.95%
Cc1ccc(-c2nnc(CN3CC[C@H](CO)[C@@H](O)C3)o2)n1C	-9.968%
Cc1nc(CC(=O)NCc2csc(N3CCCC3)n2)cs1	17.94%
CCOCCCNC(=O)c1cc(C)nc(N2CCCC2)n1	24.14%
COc1ccc(-c2cn[nH]c2)cc1CNC1CCCC1	-15.21%
Cc1cc(SC(C)(C)C)ccc1NC(=O)CNC(N)=O	-8.144%
Cc1ccc(OCCC(=O)NCCCN2CCCC2=O)c(C)c1	-5.078%
CC(C)N(C)S(=O)(=O)N(C)Cc1ccc2c(c1)OCCO2	98.7%
COCCN1CCC(CNC(=O)Nc2ccc(SC(F)(F)F)cc2)C1 (stereo unspecified)	-1.712%
O=C(c1ccc2c(c1)OCCCO2)N1CCCCC1C1OCCO1 (stereo unspecified)	-8.172%
Cc1ccc(C2CCCN2CC(=O)N(CCC#N)c2ccccc2)cc1 (stereo unspecified)	5.667%
COCC(NC(=O)NCc1sccc1C)c1ccco1 (stereo unspecified)	-5.912%
Cc1oncc1C(=O)N1CCC2(C1)CN(c1cccnc1)C(=O)CN2C (stereo unspecified)	-7.65%
CCC[C@H]1CN(S(=O)(=O)c2ccc(-c3c(C)noc3C)s2)C[C@@H]1N	-6.038%
O=C(CCc1ccccc1)N1CCC(c2n[nH]c(C3CC3)n2)CC1	-4.114%
CNC(=O)[C@@]12CCC3(CCN(S(C)(=O)=O)CC3)[C@@H]1CN(C(C)=O)C2	110.1%
O=C(c1ccc(N2CCCC2)nn1)N1CCCc2ccc(F)cc21	-11.11%
CCc1ccc(NS(=O)(=O)CC2=NC(=O)n3cccc3C2=O)cc1	11.57%
COCC(=O)N1CCC2(CC1)NC(=O)[C@H]1CN(C(=O)N(C)C)C[C@H]12	-27.95%
